For some assays here: Potency and affinity values are given separately.
Tests used:
Design in all cases: scale not given: direction of the effect not stated beside the values
[1] = molecular target: Protein translocase subunit SecA (Escherichia coli (strain K12)) (UniProt P10408); test: Assay to Identify E. coli SecA ATPase Inhibitors; assay type: functional; conditions: 30 µM
[2] = molecular target: T1, Ubiquitin-activating enzyme e1, putative (Leishmania donovani (strain BPK282A1)) (UniProt E9BSI1); test: Leishmania donovani Ubiquitin Activating Enzyme (LdE1); assay type: functional; conditions: 30 µM
T1 sequence (whole entry): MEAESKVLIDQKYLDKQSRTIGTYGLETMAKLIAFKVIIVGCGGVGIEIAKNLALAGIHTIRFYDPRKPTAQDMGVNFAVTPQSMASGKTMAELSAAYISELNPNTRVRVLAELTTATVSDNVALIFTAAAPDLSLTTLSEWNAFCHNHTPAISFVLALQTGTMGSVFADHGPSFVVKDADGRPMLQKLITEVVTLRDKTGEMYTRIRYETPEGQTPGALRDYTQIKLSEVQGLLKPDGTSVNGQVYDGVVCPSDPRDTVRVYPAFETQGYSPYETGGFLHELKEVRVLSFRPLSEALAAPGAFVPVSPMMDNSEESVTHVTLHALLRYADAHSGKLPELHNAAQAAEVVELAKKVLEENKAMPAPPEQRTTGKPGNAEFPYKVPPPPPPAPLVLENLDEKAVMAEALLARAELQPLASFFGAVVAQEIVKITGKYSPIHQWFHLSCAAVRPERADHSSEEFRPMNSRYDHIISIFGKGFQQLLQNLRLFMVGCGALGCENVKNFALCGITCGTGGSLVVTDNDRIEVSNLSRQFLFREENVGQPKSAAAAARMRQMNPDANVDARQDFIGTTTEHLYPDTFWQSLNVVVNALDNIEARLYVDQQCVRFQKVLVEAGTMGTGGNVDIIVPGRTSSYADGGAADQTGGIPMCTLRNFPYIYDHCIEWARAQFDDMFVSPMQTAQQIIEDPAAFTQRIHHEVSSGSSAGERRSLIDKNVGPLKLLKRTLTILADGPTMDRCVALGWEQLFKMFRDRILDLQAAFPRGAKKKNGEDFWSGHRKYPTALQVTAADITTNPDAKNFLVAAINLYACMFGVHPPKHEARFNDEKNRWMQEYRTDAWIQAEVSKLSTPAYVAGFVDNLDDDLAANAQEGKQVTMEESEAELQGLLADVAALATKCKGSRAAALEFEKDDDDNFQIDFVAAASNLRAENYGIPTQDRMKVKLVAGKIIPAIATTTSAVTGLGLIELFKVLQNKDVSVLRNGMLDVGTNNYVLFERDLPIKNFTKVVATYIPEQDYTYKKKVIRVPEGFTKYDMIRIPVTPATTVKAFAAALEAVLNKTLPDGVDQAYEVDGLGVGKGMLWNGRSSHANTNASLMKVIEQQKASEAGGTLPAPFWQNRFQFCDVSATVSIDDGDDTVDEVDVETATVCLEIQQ

[3] = molecular target: AMP-activated protein kinase, AMPK (Homo sapiens) (UniProt P54646+O43741+P54619+Q9UGJ0+Q9Y478+Q13131+Q9UGI9); test: AMP-dependent Kinase enzyme assay. An in vitro enzyme assay that detects ADP turnover that is directly proportional to AMPK activity. This uses naive AMPK that is activated during the assay with MK-8722; assay type: functional; conditions: 30 µM
[4] = molecular target: Sialic acid-binding Ig-like lectin 9 (Homo sapiens) (UniProt Q9Y336); test: Hs-Siglec9 ALPHAscreen SOP 20170721; conditions: 10 µM
Trypanosoma cruzi = test: Trypanosoma cruzi phosphomannomutase and mannose-1-phosphate guanylyltransferase assay; assay type: functional; conditions: 10 µM
[5] = molecular target: T2, Arginase-2, mitochondrial (Homo sapiens) (UniProt P78540); test: in vitro enzyme assay to detect the production of urea directly proportional to the activity of Arginase II; assay type: functional; conditions: 33.3 µM; note: in the data most compounds retested in dose-response had high values
T2 sequence (whole entry): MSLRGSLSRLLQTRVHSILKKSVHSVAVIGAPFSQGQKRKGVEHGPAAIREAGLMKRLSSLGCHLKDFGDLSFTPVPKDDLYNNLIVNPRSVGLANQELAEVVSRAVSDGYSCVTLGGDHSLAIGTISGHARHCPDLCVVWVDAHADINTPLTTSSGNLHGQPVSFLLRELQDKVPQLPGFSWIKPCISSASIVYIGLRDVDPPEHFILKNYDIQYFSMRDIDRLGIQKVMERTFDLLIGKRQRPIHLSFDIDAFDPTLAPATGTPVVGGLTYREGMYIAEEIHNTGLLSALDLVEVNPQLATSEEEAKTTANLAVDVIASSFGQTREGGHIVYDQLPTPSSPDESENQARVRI

[6] = molecular target: T3, Proteasome subunit beta (Trypanosoma cruzi) (UniProt O96673); test: Trypanosoma cruzi proteasome chymotrypsin-like activity (TcProtChymo) assay.; note: in the data most compounds retested in dose-response had high values; assay type: functional; conditions: 9.37 µM
T3 sequence (whole entry): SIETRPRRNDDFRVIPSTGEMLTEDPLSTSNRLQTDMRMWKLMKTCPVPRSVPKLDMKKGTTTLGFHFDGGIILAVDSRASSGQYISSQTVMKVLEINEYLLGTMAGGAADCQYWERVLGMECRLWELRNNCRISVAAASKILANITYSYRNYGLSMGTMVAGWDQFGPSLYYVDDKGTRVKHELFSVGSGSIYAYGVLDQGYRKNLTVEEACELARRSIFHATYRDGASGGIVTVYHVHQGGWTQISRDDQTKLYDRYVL

Homo sapiens = species on record: Homo sapiens; test: To identify inhibition of the IFN signalling (Jak-Stat) pathway via expression of an eGFP reporter gene under the control of an IFN-stimulated response element (ISRE) containing MxA promoter.; assay type: functional; conditions: 30 µM
[7] = molecular target: T4, Tyrosyl-tRNA synthetase, putative (Trypanosoma cruzi (strain CL Brener)) (UniProt Q4DSP6); test: Trypanosoma cruzi tyrosyl tRNA synthetase (TcYRS) _High Tyrosine SOP; assay type: functional; conditions: 30 µM; note: in the data most compounds retested in dose-response had high values
T4 sequence (whole entry): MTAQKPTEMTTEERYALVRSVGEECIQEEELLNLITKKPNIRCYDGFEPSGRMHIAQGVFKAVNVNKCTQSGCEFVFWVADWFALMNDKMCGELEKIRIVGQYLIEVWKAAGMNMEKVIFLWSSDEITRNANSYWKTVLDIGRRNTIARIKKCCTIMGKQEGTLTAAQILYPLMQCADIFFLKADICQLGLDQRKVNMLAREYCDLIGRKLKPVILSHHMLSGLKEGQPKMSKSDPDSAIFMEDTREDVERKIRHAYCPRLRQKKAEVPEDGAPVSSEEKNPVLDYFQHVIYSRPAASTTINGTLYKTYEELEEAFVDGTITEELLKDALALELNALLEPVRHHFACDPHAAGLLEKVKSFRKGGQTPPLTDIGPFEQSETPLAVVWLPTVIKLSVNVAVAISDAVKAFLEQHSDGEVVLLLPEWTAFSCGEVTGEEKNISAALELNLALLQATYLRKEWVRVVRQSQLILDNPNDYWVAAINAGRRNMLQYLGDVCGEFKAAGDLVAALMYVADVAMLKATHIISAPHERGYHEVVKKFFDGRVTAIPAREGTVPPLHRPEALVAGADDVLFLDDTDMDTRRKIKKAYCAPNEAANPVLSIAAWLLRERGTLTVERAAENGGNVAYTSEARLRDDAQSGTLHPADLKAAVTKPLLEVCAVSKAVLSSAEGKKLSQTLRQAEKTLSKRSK

[8] = molecular target: T4, Tyrosyl-tRNA synthetase, putative (Trypanosoma cruzi (strain CL Brener)); test: Trypanosoma cruzi tyrosyl tRNA synthetase (TcYRS) SOP; assay type: functional; conditions: 30 µM
[9] = molecular target: Chromo domain-containing protein 1 (Saccharomyces cerevisiae (strain ATCC 204508 / S288c) (Baker's yeast)) (UniProt P32657); test: ScCHD-1 Enzyme Inhibition Assay; assay type: functional; conditions: 30 µM; note: in the data most compounds retested in dose-response had high values
Sequence of Chromo domain-containing protein 1 (Saccharomyces cerevisiae (strain ATCC 204508 / S288c) (Baker's yeast)) (P32657 whole entry, the tested form may be a part): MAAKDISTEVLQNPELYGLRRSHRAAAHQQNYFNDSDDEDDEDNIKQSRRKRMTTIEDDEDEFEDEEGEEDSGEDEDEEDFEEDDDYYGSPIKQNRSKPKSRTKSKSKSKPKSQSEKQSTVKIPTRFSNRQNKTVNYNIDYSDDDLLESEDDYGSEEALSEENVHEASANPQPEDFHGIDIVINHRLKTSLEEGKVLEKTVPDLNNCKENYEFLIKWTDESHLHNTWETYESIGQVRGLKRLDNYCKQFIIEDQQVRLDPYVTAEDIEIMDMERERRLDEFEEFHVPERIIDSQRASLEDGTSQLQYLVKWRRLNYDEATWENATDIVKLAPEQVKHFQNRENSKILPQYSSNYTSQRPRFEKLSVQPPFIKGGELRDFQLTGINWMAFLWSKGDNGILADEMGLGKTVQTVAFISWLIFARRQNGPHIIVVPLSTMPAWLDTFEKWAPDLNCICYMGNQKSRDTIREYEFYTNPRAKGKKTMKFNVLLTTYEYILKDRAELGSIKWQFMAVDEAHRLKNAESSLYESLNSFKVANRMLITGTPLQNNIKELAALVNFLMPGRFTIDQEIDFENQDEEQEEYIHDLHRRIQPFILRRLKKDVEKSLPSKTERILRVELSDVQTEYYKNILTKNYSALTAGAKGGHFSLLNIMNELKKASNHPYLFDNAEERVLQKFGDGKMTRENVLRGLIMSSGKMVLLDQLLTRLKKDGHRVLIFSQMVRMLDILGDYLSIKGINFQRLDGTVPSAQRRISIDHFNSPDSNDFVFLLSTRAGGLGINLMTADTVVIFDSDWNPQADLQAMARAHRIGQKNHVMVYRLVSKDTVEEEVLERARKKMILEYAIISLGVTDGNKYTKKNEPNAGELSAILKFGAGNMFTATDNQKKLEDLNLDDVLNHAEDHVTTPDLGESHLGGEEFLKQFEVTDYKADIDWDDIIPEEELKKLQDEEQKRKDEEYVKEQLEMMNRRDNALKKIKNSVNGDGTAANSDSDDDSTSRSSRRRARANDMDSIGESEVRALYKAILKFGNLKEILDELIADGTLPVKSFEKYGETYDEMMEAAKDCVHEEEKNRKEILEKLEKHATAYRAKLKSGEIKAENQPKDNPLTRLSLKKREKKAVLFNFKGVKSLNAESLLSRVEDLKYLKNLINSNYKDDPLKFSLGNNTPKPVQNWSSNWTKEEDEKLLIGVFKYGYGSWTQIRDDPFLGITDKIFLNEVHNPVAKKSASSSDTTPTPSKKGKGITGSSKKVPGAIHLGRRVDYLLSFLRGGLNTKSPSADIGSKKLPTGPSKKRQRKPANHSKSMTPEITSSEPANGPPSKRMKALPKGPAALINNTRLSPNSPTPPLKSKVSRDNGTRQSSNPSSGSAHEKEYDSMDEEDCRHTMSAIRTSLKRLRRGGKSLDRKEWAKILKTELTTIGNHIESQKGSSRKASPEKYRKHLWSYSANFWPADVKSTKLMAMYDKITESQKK

Sequence of Protein translocase subunit SecA (Escherichia coli (strain K12)) (P10408 whole entry): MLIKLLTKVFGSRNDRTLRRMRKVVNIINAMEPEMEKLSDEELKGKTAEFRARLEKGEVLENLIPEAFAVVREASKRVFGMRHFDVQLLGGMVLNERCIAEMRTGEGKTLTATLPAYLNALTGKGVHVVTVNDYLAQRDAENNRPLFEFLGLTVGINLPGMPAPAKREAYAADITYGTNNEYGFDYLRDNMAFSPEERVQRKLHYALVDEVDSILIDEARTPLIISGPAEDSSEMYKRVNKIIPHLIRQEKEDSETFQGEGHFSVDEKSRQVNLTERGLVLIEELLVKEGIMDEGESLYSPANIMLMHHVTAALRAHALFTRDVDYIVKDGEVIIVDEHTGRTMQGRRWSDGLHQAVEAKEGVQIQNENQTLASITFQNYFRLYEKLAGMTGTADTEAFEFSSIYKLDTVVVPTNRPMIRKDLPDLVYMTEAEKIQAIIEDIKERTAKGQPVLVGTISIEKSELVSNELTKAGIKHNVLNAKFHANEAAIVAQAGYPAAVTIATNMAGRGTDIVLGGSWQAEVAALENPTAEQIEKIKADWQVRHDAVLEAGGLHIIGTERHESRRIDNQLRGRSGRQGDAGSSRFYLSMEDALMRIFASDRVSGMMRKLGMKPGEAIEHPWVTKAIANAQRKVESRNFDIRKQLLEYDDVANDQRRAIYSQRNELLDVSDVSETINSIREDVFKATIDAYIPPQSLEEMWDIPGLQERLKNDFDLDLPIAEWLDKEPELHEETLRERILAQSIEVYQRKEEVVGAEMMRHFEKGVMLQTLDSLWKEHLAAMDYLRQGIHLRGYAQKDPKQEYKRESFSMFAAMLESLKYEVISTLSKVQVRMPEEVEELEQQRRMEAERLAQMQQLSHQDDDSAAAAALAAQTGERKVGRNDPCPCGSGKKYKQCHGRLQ
Sequence of Sialic acid-binding Ig-like lectin 9 (Homo sapiens) (Q9Y336 whole entry): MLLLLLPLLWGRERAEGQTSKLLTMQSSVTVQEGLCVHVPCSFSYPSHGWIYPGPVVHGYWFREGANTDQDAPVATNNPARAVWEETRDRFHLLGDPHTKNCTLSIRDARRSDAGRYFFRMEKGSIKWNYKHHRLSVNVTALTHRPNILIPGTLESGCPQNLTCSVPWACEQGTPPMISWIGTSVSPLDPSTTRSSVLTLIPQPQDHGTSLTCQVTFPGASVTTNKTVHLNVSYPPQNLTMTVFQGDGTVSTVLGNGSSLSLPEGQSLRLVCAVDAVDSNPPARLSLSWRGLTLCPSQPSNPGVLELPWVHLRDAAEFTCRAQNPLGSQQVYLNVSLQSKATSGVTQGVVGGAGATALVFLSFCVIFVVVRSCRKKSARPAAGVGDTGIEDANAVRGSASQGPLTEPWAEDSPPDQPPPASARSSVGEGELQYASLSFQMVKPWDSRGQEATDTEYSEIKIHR

SMILES	Percent Effect [1]	Percent Effect [2]	Percent Effect [3]	Percent Effect [4]	Percent Effect (Trypanosoma cruzi)	Percent Effect [5]	Percent Effect [6]	Percent Effect (Homo sapiens)	Percent Effect [7]	Percent Effect [8]	Percent Effect [9]
CC(O)CN1CCN(C(=O)c2ccc(Cn3cccc3)cc2)CC1 (stereo not given)	-2.39%	13.5%	-8.63%	-2.4%	-3.49%	-6.81%	17.8%	6.79%	10.3%	25.9%	-2.47%
O=C(c1cnn2c1OCCC2)N1CCN(C/C=C/c2ccccc2)CC1	-2.24%	7.79%	3.47%	6.1%	-1.28%	-5.81%	8.88%	10.8%	5.29%	16.7%	-8.13%
CCn1nc(CC(C)C)cc1C(=O)N1CC[C@@H](O)C1	-4.98%	18.7%	-5.58%	22.7%	2.82%	9.38%	12.7%	-2.86%	3.83%	13.6%	92.8%
CC(CNC(=O)N1CCN(c2cnccn2)CC1)Cc1cccs1 (stereo not given)	-2.51%	2.7%	6.5%	15.7%	-1.95%	-1.67%	10.6%	-1.65%	0.99%	-6.1%	0.413%
Cc1ccn(-c2ccc(C(=O)N3CCCC(C(N)=O)C3)cc2)n1 (stereo not given)	-6.07%	10.1%	-10.5%	3.7%	-5%	-1.9%	5.16%	28.1%	0.493%	8.86%	-4.17%
NC(=O)Cc1ccc(NC(=O)C2CCOCC2)cc1	-3.03%	10.8%	-5.71%	-1.1%	-7.52%	2.03%	11.5%	19.3%	5.94%	15.8%	-1.7%
COCCN1CCN(C(C)C(=O)Nc2ccnn2C(C)C)CC1 (stereo not given)	-4.97%	2.7%	2.76%	0.97%	-1.95%	0.417%	7.35%	-1.59%	4.95%	1.22%	-1.09%
Cc1cnn(CC(C)NCc2nc(-c3ccco3)no2)c1 (stereo not given)	-7.61%	12.5%	-18.7%	40.6%	7.09%	9.27%	14.9%	4.8%	3.16%	12.8%	10.7%
Cc1nc(C)n(CC2CCCN(Cc3nnc(-c4ccco4)o3)C2)n1 (stereo not given)	-3.02%	0%	11.3%	-2.45%	3.02%	3.55%	3.74%	4.98%	5.32%	5.2%	-1.67%
Cc1occc1C(=O)N1CCO[C@H]2[C@@H](Oc3ccccn3)CC[C@@H]21	-1.87%	0%	5.36%	1.56%	0.984%	0.699%	9.25%	5.34%	3.19%	3.85%	4.85%
